The results in this text go back to PubChem BioAssay (NCATS).

Inconclusive results are not listed. Active and inactive are the calls of the source. Unless noted, calls come from the whole dose curve; as a rule, active = well fitted cell-killing curve with a large enough effect; inconclusive = small, poorly fitted or top-dose-only effect, or effect the other way; inactive = no such curve, though single readings can be large or run the other way.

Assay [1] is described as follows: Quantitative High-Throughput drug screen in 47 multiple myeloma cell lines against the NCATS MIPE library collection: OPM1_PLB cell viability assay (AID 1918989). Note: nearly all actives have a fitted effect of over 40% in size. Note: potency is the fitted concentration of half-maximal effect. The gist of the method:
(§1)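 500 cells/well; MIPE 4.0 drugs pin-transferred; 48 h, 37C, 5% CO2. CellTiter-Glo, 5 min RT, luminescence. Controls: DMSO 100%, media 0%.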

Assay [2] is described as follows: Quantitative High-Throughput drug screen in 47 multiple myeloma cell lines against the NCATS MIPE library collection: U266_ATCC cell viability assay (AID 1919864). Note: nearly all actives have a fitted effect of over 35% in size. Note: potency is the fitted concentration of half-maximal effect. The gist of the method:
as §1

Assay [3] in a line: Quantitative High-Throughput drug screen in 47 multiple myeloma cell lines against the NCATS MIPE library collection: XG6_PLB cell viability assay (AID 1919865). Note: potency is the fitted concentration of half-maximal effect; nearly all actives have a fitted effect of over 40% in size. The gist of the method: as §1
Assay [4] is described as follows: Quantitative High-Throughput drug screen in 47 multiple myeloma cell lines against the NCATS MIPE library collection: XG1_PLB cell viability assay (AID 1919866). Note: nearly all actives have a fitted effect of over 35% in size. Note: potency is the fitted concentration of half-maximal effect. Summed up: as §1
Assay [5] in a line: Quantitative High-Throughput drug screen in 47 multiple myeloma cell lines against the NCATS MIPE library collection: VP6_DJ cell viability assay (AID 1919867). Note: nearly all actives have a fitted effect of over 40% in size. Note: potency is the fitted concentration of half-maximal effect. The gist of the method: as §1
Assay [6] can be described thus: Quantitative High-Throughput drug screen in 47 multiple myeloma cell lines against the NCATS MIPE library collection: PE2_PLB cell viability assay (AID 1919869). Note: nearly all actives have a fitted effect of over 35% in size. Note: potency is the fitted concentration of half-maximal effect. Summed up:
as §1

Assay [7] can be described thus: Quantitative High-Throughput drug screen in 47 multiple myeloma cell lines against the NCATS MIPE library collection: PCM6_Riken cell viability assay (AID 1919870). Note: nearly all actives have a fitted effect of over 30% in size. Note: potency is the fitted concentration of half-maximal effect. Summed up: as §1
Assay [8] is described as follows: Quantitative High-Throughput drug screen in 47 multiple myeloma cell lines against the NCATS MIPE library collection: RPMI8226_ATCC cell viability assay (AID 1919871). Note: nearly all actives have a fitted effect of over 30% in size. Note: potency is the fitted concentration of half-maximal effect. The gist of the method: as §1
Assay [9] is described as follows: Quantitative High-Throughput drug screen in 47 multiple myeloma cell lines against the NCATS MIPE library collection: OPM2_DSMZ cell viability assay (AID 1919872). Note: nearly all actives have a fitted effect of over 30% in size. Note: potency is the fitted concentration of half-maximal effect. Summed up: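 CellTiter-Glo ATP luminescence gave viability after 48 h compound treatment at 37C of 500 multiple myeloma cells per well. Normalisation used DMSO-only wells as 100% and media-only wells as 0% viability; primary qHTS of approved and investigational drugs.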

A short description of assay [10]: Quantitative High-Throughput drug screen in 47 multiple myeloma cell lines against the NCATS MIPE library collection: KMS11_JCRBsus cell viability assay (AID 1919873). Note: nearly all actives have a fitted effect of over 50% in size. Note: potency is the fitted concentration of half-maximal effect. The gist of the method:
as §1

The nature of assay [11]: Quantitative High-Throughput drug screen in 47 multiple myeloma cell lines against the NCATS MIPE library collection: KMS28BM_JCRB cell viability assay (AID 1919874). Note: nearly all actives have a fitted effect of over 35% in size. Note: potency is the fitted concentration of half-maximal effect. The gist of the method: as §1
The nature of assay [12]: qHTS drug screen for cell cycle checkpoint inhibitors in PARPi-resistant BRCA-mutant ovarian cancer cell lines. (AID 1963452; calls by dose curve). As to conditions: PEO1/OlaR viability, CellTiter-Glo luminescence, 96 h, stronger effect = lower value. Summed up:
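PEO1, PEO4 and PEO1/OlaR ovarian cancer cells, 600 per well, exposed 96 h at 37C to a dilution series. Viability read by CellTiter-Glo luminescence, normalized to DMSO and empty wells; activity summarized as Z-AUC.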

The nature of assay [13]: qHTS for identification of novel therapeutic agents for treatment of microphthalmiaassociated transcription factor (MiT) renal cell carcinoma (RCC) (AID 1963991; calls by dose curve; note: potency is the fitted concentration of half-maximal effect). As to conditions: CellTiter-Glo, 48 h; for z-score: stronger effect = lower value. Summed up: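 Three TFE3-fusion RCC cell lines (UOK109, UOK124, UOK145), 500 cells/well, were exposed to the 1912-compound MIPE 4.0 library for 48 hours at 37 C. Viability was read by CellTiter-Glo luminescence, normalised to DMSO (100%) and empty wells (0%), with 11-concentration curve fits.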

The nature of assay [14]: Quantitative High-Throughput drug screen in 47 multiple myeloma cell lines against the NCATS MIPE library collection: SKMM1_PLB cell viability assay (AID 1919863). Note: nearly all actives have a fitted effect of over 35% in size. Note: potency is the fitted concentration of half-maximal effect. As to conditions: SKMM1 myeloma viability, CellTiter-Glo ATP, 48 h; viability: stronger effect = lower value. The gist of the method:
as §1

Assay [15] in a line: Quantitative High-Throughput drug screen in 47 multiple myeloma cell lines against the NCATS MIPE library collection: UTMC2_PLB cell viability assay (AID 1919868). Note: potency is the fitted concentration of half-maximal effect; nearly all actives have a fitted effect of over 55% in size. Conditions: CellTiter-Glo ATP luminescence, 48 h; viability (% of DMSO control): at 45.8 µM (top of the series). Summed up: as §1
The mark [16] stands for this setting: measured here: PEO1 parental Z-AUC.
The mark [17] stands for this setting: TFE3-RCC UOK109 viability, measured here: UOK109 Z-AUC.
[18] abbreviates: TFE3-RCC viability, measured here: UOK124 Z-AUC.
Where [19] appears, read: TFE3-RCC viability, measured here: UOK145 Z-AUC.

In the case of `COc1ccc2c(c[n+](C)c3c4cc5c(cc4ccc23)OCO5)c1OC`, the Potency was 9.35 µM (active) in [1]; 5.9 µM (active) in [2]; 5.26 µM (active) in [3]; 2.64 µM (active) in assay [4]; 2.96 µM (active) in assay [5]; 7.43 µM (active) in assay [6]. Besides, the Potency in assay [7] is 7.43 µM (active); in assay [8] it was 8.33 µM (active); in [9] it was 9.35 µM (active); in assay [10] it was 3.32 µM (active); in [11], 2.96 µM (active). Also, the Z-AUC is -0.492 (inactive) in assay [12], 0.375 in assay [12] (setting [16]) and 0.195 in assay [12] (measured here: PEO4 Z-AUC).
`Clc1ccccc1C(c1ccccc1)(c1ccccc1)n1cccn1`: the Potency entry in assay [1], in [4] and in assay [6] was “inactive” throughout. The Potency in assay [2] is 10.5 µM (active); in assay [8], 20.9 µM (active). For the same compound, the Z-AUC is 0.364 (inactive) in assay [12], 0.863 in [12] (setting [16]) and 1.14 in assay [12] (measured here: PEO4 Z-AUC). Further, the z-score in [13] (setting [17]) was -0.446; in assay [13] (setting [18]), 0.841; in assay [13] (setting [19]) it was -1.28.
As for `CC(C)(O)C(=O)Nc1ccc([N+](=O)[O-])c(C(F)(F)F)c1`, the Potency was 20.9 µM (active) in assay [1]; 18.7 µM (active) in assay [2]; 3.32 µM (active) in assay [3]; 8.33 µM (active) in assay [4]; 9.35 µM (active) in assay [6]; 8.33 µM (active) in [7]. Besides, the Potency result in [8] and in [9] was “inactive” in each case. The Z-AUC is 1.27 (inactive) in [12], 0.567 in assay [12] (setting [16]) and 0.85 in assay [12] (measured here: PEO4 Z-AUC).
In the case of `COc1cc2cc(c1Cl)N(C)C(=O)C[C@H](OC(=O)C(C)C)[C@]1(C)O[C@H]1[C@H](C)[C@@H]1C[C@@](O)(NC(=O)O1)[C@H](OC)C=CC=C(C)C2`, the Potency entry in assay [1], in assay [2], in assay [6], in assay [7], in assay [8] and in [9] was “inactive” in each case. For the same compound, the Potency entry in [10] and in [11] was “inactive” throughout. In [14], the viability is 50.1% (inactive). Also, the z-score in assay [13] (setting [17]) is -2.37; in assay [13] (setting [18]), -3.1; in assay [13] (setting [19]), -1.62.
Turning to `O=c1[nH]c2ccc(Cl)cc2c(N[C@@H]2CN3CCC2CC3)c1-c1nc2ccccc2[nH]1`, the Potency in assay [1] is 0.0526 µM (active); in assay [14], 4.69 µM (active); in [2] it was 5.9 µM (active); in assay [4], 0.264 µM (active); in [5], 0.132 µM (active); in [15], 0.332 µM (active). The Potency in assay [6] was 0.0743 µM (active); in assay [7], 0.166 µM (active); in [8] it was 5.9 µM (active); in assay [9], 5.9 µM (active); in [10] it was 0.235 µM (active); in assay [11], 1.32 µM (active). The Potency in assay [13] (TFE3-RCC UOK109 viability) was 3.72 µM (active). For the same compound, the Z-AUC is -1.21 (inactive) in assay [12], -1.35 in assay [12] (setting [16]) and -1.24 in [12] (measured here: PEO4 Z-AUC). In addition, the z-score was -0.938 in assay [13] (setting [17]), -2.71 in assay [13] (setting [18]) and -1.04 in assay [13] (setting [19]).
Turning to `O=S(=O)(CC1CS1)c1ccc(Oc2ccccc2)cc1` (stereo unspecified), the Potency in assay [1] was 18.7 µM (active); in assay [14], 20.9 µM (active); in assay [2], 14.8 µM (active); in assay [6] it was 16.6 µM (active); in assay [10] it was 26.4 µM (active). Besides, the Z-AUC in assay [12] is 1.02 (inactive); in assay [12] (setting [16]) it was 1.86; in assay [12] (measured here: PEO4 Z-AUC), 1.74.
Regarding `CC(C)[C@]12O[C@@H]1[C@@H]1O[C@]13[C@]1(O[C@H]1C[C@@H]1C4=C(CC[C@@]13C)C(=O)OC4)[C@H]2O`, the Potency entry in assay [1], in assay [2], in assay [4], in assay [6], in assay [8] and in assay [9] was “inactive” each time. The Potency result in assay [10] and in [11] was “inactive” in each case. In assay [14], the viability is -10.1% (inactive). Moreover, the z-score is -3.4 in assay [13] (setting [17]), -3.26 in assay [13] (setting [18]) and -3.53 in assay [13] (setting [19]).
Take `N=c1c2c(-c3ccccc3)c(-c3ccccc3)n(Cc3ccccc3)c2ncn1C1CCC(O)CC1` (stereo unspecified): the Potency in [1] is 3.32 µM (active); in assay [2] it was 4.69 µM (active); in assay [3], 6.62 µM (active); in [6], 4.69 µM (active); in assay [8], 14.8 µM (active); in assay [9] it was 5.9 µM (active). Further, the Potency in assay [10] was 2.09 µM (active); in assay [11] it was 3.32 µM (active). Also, the figures for the Z-AUC in [12], in assay [12] (setting [16]) and in assay [12] (measured here: PEO4 Z-AUC) were 0.292 (inactive), -0.41 and -0.216, respectively.
Take `CC1(N2CCC(n3c([C@@H]4CCCNC4)nc4ccccc43)CC2)CCCCCCC1`: the Potency in assay [1] is 7.43 µM (active); in [2], 5.26 µM (active); in assay [4] it was 18.7 µM (active); in assay [6] it was 16.6 µM (active); in [7], 14.8 µM (active); in [8], 20.9 µM (active). Moreover, the Potency is 18.7 µM (active) in assay [9], 13.2 µM (active) in [10] and 23.5 µM (active) in assay [11]. Besides, the Z-AUC was 1.01 (inactive) in assay [12], 0.227 in assay [12] (setting [16]) and 0.462 in assay [12] (measured here: PEO4 Z-AUC).
Consider `CCN(CC)C(=O)c1ccc(C2=CC3(CCNCC3)Oc3cccc(O)c32)cc1`, for which the Potency result in assay [1], in assay [5], in assay [6], in assay [7], in assay [9] and in [10] was “inactive” each time. Further, in [11], the Potency result is “inactive”. For the same compound, in assay [14], the viability was 112% (inactive). Also, the results for the Z-AUC in assay [12], in [12] (setting [16]) and in assay [12] (measured here: PEO4 Z-AUC) were -0.151 (inactive), 0.834 and 0.745, respectively.
Regarding `COc1ccc(CC2NCCc3cc(OC)c(OC)cc32)cc1OC` (stereo unspecified), the Potency result in assay [1], in assay [2], in [6], in assay [8], in [9] and in [10] was “inactive” in each case. Also, the Potency entry in [11] was “inactive”. Further, the viability in assay [14] is 129% (inactive). The Potency in [5] is 9.35 µM (active); in [7], 8.33 µM (active). Further, the z-score in [13] (setting [17]) was 0.368; in [13] (setting [18]), 0.055; in assay [13] (setting [19]) it was 0.8.
As to `NC1CC1c1ccccc1` (stereo unspecified), the Potency result in assay [1], in assay [2], in [4], in assay [6], in assay [7] and in assay [8] was “inactive” in each case. Moreover, the Potency entry in assay [9], in assay [10] and in assay [11] was “inactive” each time. Moreover, the z-score was found to be 0.891 in assay [13] (setting [17]), 0.509 in assay [13] (setting [18]) and 0.821 in assay [13] (setting [19]).
As to `CN1[C@H]2CC(O)C[C@H]1[C@H]1O[C@H]12` (stereo partly specified), the Potency in [1] is 18.7 µM (active); in assay [2], 23.5 µM (active); in [4], 9.35 µM (active); in assay [6], 20.9 µM (active); in [8] it was 18.7 µM (active); in assay [9], 23.5 µM (active).
For `CN(C)[C@@H]1C(=O)C(C(N)=O)=C(O)[C@@]2(O)C(=O)C3=C(O)c4c(O)cccc4[C@@](C)(O)[C@H]3[C@H](O)[C@@H]12`, the Potency result in assay [1], in assay [7], in assay [10] and in assay [11] was “inactive” throughout. The Potency in assay [14] is 14.8 µM (active); in assay [2] it was 18.7 µM (active); in [5] it was 23.5 µM (active); in assay [9] it was 20.9 µM (active). For the same compound, the values for the Z-AUC in assay [12], in assay [12] (setting [16]) and in [12] (measured here: PEO4 Z-AUC) were -0.415 (inactive), -0.31 and 0.0838, respectively. For the same compound, the z-score in [13] (setting [17]) amounted to 2.05; in assay [13] (setting [18]), 0.404; in [13] (setting [19]) it was 0.671.
